Substitutions are numbered along the chain they refer to.
How the values were obtained:
Assay in all cases: PBM; 200 nM protein, PBS
Conditions in all cases: dsDNA, one strand shown
[1] = molecular target: HOXB6 (Homo sapiens, UniProt P17509 132-218, K202E)
[2] = molecular target: MSX2 (Homo sapiens, UniProt P35548 130-214, R199I)
[3] = molecular target: ALX1 (Homo sapiens, UniProt Q15699 118-204, L144V)
[4] = molecular target: ALX3 (Homo sapiens, UniProt O95076 139-225, N203Q)
[5] = molecular target: ALX1 (Homo sapiens, UniProt Q15699 118-204, L144R)
[6] = molecular target: MSX2 (Homo sapiens, UniProt P35548 130-214)
[7] = molecular target: ALX3 (Homo sapiens, UniProt O95076 139-225)
[8] = molecular target: ALX3 (Homo sapiens, UniProt O95076 139-225, L168Q)
[9] = molecular target: ALX3 (Homo sapiens, UniProt O95076 139-225, L168V)
[10] = molecular target: MSX2 (Homo sapiens, UniProt P35548 130-214, F161Y)
[11] = molecular target: NKX3-2 (Homo sapiens, UniProt P78367 192-278, P234S)
[12] = molecular target: ALX1 (Homo sapiens, UniProt Q15699 118-204)
[13] = molecular target: ALX3 (Homo sapiens, UniProt O95076 139-225, N203S)
[14] = molecular target: HOXB6 (Homo sapiens, UniProt P17509 132-218)
[15] = molecular target: NKX3-2 (Homo sapiens, UniProt P78367 192-278)
[16] = molecular target: T1, SIX6 (Homo sapiens, UniProt O95475 114-200, L143M)
T1 sequence: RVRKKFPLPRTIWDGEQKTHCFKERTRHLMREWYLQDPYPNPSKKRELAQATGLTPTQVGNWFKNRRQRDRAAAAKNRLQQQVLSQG

[17] = molecular target: T2, SIX6 (Homo sapiens, UniProt O95475 114-200, L143I)
T2 sequence: T1 sequence with M30I

[18] = molecular target: T3, NKX2-6 (Homo sapiens, UniProt A6NCS4 118-204, R150C)
T3 sequence: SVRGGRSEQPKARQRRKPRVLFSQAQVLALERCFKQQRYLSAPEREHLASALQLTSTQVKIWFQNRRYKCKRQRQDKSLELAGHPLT

[19] = molecular target: HOXA2 (Homo sapiens, UniProt O43364 129-215, R185T)
[20] = molecular target: HOXA2 (Homo sapiens, UniProt O43364 129-215, R185K)
[21] = molecular target: HOXA2 (Homo sapiens, UniProt O43364 129-215, Y150S)
[22] = molecular target: HOXA2 (Homo sapiens, UniProt O43364 129-215)
[23] = molecular target: T4, SIX6 (Homo sapiens, UniProt O95475 114-200, T139Q)
T4 sequence: T1 sequence with T26Q, M30L

[24] = molecular target: T5, SIX6 (Homo sapiens, UniProt O95475 114-200, L167V)
T5 sequence: T1 sequence with M30L, L54V

[25] = molecular target: T6, NKX2-4 (Homo sapiens, UniProt Q9H2Z4 175-261)
T6 sequence: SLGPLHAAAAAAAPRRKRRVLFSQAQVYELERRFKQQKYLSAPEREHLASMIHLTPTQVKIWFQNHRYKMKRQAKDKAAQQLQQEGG

[26] = molecular target: T7, NKX2-4 (Homo sapiens, UniProt Q9H2Z4 175-261, R246Q)
T7 sequence: T6 sequence with R72Q

[27] = molecular target: HOXD13 (Homo sapiens, UniProt P35453 263-343, T313R)
[28] = molecular target: HOXD13 (Homo sapiens, UniProt P35453 263-343)
[29] = molecular target: T8, PAX4 (Homo sapiens, UniProt O43316 9-242, F177Y)
T8 sequence: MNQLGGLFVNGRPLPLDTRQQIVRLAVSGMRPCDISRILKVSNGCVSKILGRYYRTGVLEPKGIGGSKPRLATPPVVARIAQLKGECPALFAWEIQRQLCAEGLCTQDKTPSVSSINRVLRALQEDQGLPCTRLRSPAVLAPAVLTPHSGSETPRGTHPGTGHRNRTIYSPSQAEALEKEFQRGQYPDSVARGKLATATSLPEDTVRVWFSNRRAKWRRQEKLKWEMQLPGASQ

[30] = molecular target: PROP1 (Homo sapiens, UniProt O75360 56-141)
[31] = molecular target: PROP1 (Homo sapiens, UniProt O75360 56-141, R99H)
[32] = molecular target: HOXD13 (Homo sapiens, UniProt P35453 263-343, T313A)
[33] = molecular target: HOXC9 (Homo sapiens, UniProt P31274 178-260, R222W)
[34] = molecular target: PROP1 (Homo sapiens, UniProt O75360 56-141, F88S)
[35] = molecular target: HESX1 (Homo sapiens, UniProt Q9UBX0 95-180)
[36] = molecular target: T9, SIX6 (Homo sapiens, UniProt O95475 114-200, T165G)
T9 sequence: T1 sequence with M30L, T52G

[37] = molecular target: T10, SIX6 (Homo sapiens, UniProt O95475 114-200, T165A)
T10 sequence: T1 sequence with M30L, T52A

[38] = molecular target: PITX2 (Homo sapiens, UniProt Q99697 72-157)

Chain of ALX1 (Homo sapiens, UniProt Q15699 118-204, L144V) (Q15699 118-204 L144V): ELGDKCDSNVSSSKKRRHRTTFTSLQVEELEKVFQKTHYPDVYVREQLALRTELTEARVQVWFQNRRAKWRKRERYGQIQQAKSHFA
Chain of HOXB6 (Homo sapiens, UniProt P17509 132-218) (P17509 132-218): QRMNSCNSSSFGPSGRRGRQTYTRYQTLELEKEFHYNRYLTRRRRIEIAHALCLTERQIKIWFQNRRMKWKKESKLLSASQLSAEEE
Chain of ALX1 (Homo sapiens, UniProt Q15699 118-204, L144R) (Q15699 118-204 L144R): as the sequence (Q15699 118-204 L144V) above, with V27R counted along it
Chain of HOXA2 (Homo sapiens, UniProt O43364 129-215, R185T) (O43364 129-215 R185T): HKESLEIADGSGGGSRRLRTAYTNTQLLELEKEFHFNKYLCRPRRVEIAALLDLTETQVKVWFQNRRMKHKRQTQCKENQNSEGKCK
Chain of HOXA2 (Homo sapiens, UniProt O43364 129-215) (O43364 129-215): as the sequence (O43364 129-215 R185T) above, with T57R counted along it
Chain of HOXC9 (P31274 178-260 R222W): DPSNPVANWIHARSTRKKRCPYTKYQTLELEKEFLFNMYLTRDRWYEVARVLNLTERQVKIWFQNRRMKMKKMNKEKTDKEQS
Chain of HOXB6 (Homo sapiens, UniProt P17509 132-218, K202E) (P17509 132-218 K202E): as the sequence (P17509 132-218) above, with K71E counted along it
Chain of HOXA2 (Homo sapiens, UniProt O43364 129-215, R185K) (O43364 129-215 R185K): as the sequence (O43364 129-215 R185T) above, with T57K counted along it
Chain of ALX1 (Homo sapiens, UniProt Q15699 118-204) (Q15699 118-204): as the sequence (Q15699 118-204 L144V) above, with V27L counted along it
Chain of HOXA2 (Homo sapiens, UniProt O43364 129-215, Y150S) (O43364 129-215 Y150S): as the sequence (O43364 129-215 R185T) above, with Y22S, T57R counted along it
Chain of MSX2 (Homo sapiens, UniProt P35548 130-214, F161Y) (P35548 130-214 F161Y): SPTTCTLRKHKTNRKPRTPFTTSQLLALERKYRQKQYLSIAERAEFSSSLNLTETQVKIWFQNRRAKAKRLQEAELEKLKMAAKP
Chain of HESX1 (Q9UBX0 95-180): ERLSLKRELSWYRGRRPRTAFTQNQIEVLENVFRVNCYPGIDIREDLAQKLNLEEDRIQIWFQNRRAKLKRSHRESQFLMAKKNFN
Chain of MSX2 (Homo sapiens, UniProt P35548 130-214, R199I) (P35548 130-214 R199I): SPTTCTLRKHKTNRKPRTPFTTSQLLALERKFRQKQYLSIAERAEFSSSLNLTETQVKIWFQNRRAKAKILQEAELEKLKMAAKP
Chain of MSX2 (Homo sapiens, UniProt P35548 130-214) (P35548 130-214): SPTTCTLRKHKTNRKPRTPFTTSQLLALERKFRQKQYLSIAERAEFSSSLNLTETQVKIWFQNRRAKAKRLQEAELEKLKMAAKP
Chain of ALX3 (Homo sapiens, UniProt O95076 139-225, L168V) (O95076 139-225 L168V): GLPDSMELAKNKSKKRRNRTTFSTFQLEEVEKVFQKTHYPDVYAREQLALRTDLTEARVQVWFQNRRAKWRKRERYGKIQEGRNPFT
Chain of ALX3 (Homo sapiens, UniProt O95076 139-225) (O95076 139-225): as the sequence (O95076 139-225 L168V) above, with V30L counted along it
Chain of HOXD13 (Homo sapiens, UniProt P35453 263-343, T313R) (P35453 263-343 T313R): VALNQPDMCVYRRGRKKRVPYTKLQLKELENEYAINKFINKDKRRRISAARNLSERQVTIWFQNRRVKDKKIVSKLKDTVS
Chain of NKX3-2 (Homo sapiens, UniProt P78367 192-278, P234S) (P78367 192-278 P234S): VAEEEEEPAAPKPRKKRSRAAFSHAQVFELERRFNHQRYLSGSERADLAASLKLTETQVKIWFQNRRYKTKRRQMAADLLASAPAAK
Chain of PROP1 (Homo sapiens, UniProt O75360 56-141) (O75360 56-141): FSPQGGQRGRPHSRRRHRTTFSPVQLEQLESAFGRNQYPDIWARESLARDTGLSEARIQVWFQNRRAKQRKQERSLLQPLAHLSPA
Chain of NKX3-2 (Homo sapiens, UniProt P78367 192-278) (P78367 192-278): as the sequence (P78367 192-278 P234S) above, with S43P counted along it
Chain of PROP1 (Homo sapiens, UniProt O75360 56-141, F88S) (O75360 56-141 F88S): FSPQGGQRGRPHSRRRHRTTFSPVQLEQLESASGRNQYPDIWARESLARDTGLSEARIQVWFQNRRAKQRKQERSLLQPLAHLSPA
Chain of ALX3 (Homo sapiens, UniProt O95076 139-225, N203S) (O95076 139-225 N203S): as the sequence (O95076 139-225 L168V) above, with V30L, N65S counted along it
Chain of PROP1 (Homo sapiens, UniProt O75360 56-141, R99H) (O75360 56-141 R99H): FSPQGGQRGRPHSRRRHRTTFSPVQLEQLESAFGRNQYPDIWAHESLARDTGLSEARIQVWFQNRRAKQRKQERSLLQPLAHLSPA
Chain of ALX3 (Homo sapiens, UniProt O95076 139-225, N203Q) (O95076 139-225 N203Q): as the sequence (O95076 139-225 L168V) above, with V30L, N65Q counted along it
Chain of ALX3 (Homo sapiens, UniProt O95076 139-225, L168Q) (O95076 139-225 L168Q): as the sequence (O95076 139-225 L168V) above, with V30Q counted along it
Chain of HOXD13 (Homo sapiens, UniProt P35453 263-343, T313A) (P35453 263-343 T313A): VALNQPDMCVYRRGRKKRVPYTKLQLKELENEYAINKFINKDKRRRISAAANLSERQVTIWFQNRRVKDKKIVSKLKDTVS
Chain of HOXD13 (Homo sapiens, UniProt P35453 263-343) (P35453 263-343): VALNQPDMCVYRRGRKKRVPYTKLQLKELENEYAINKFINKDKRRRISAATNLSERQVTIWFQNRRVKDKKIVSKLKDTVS

CGGATCCG was tested, and the binding signal [1] was 9.01 upbm affinity estimate (log intensity, higher = more binding, comparable within an allelic series), the binding signal [2] was 9.47 upbm affinity estimate (log intensity, higher = more binding, comparable within an allelic series) and the binding signal [3] was 6.32 upbm affinity estimate (log intensity, higher = more binding, comparable within an allelic series). The binding signal [4] was 7.82 upbm affinity estimate (log intensity, higher = more binding, comparable within an allelic series), the binding signal [5] was 6.18 upbm affinity estimate (log intensity, higher = more binding, comparable within an allelic series) and the binding signal [6] was 9.48 upbm affinity estimate (log intensity, higher = more binding, comparable within an allelic series). The binding signal [7] was 7.83 upbm affinity estimate (log intensity, higher = more binding, comparable within an allelic series), the binding signal [8] was 7.82 upbm affinity estimate (log intensity, higher = more binding, comparable within an allelic series) and the binding signal [9] was 7.74 upbm affinity estimate (log intensity, higher = more binding, comparable within an allelic series). For the same sequence, the binding signal [10] was 9.45 upbm affinity estimate (log intensity, higher = more binding, comparable within an allelic series), the binding signal [11] was 10.3 upbm affinity estimate (log intensity, higher = more binding, comparable within an allelic series) and the binding signal [12] was 6.2 upbm affinity estimate (log intensity, higher = more binding, comparable within an allelic series). The binding signal [13] was 7.82 upbm affinity estimate (log intensity, higher = more binding, comparable within an allelic series), the binding signal [14] was 8.86 upbm affinity estimate (log intensity, higher = more binding, comparable within an allelic series) and the binding signal [15] was 10.3 upbm affinity estimate (log intensity, higher = more binding, comparable within an allelic series).

ATCTGATC was tested, and the binding signal [16] was 11 upbm affinity estimate (log intensity, higher = more binding, comparable within an allelic series) and the binding signal [17] was 10.4 upbm affinity estimate (log intensity, higher = more binding, comparable within an allelic series).

With ATATCTAC the binding signal [16] was 11 upbm affinity estimate (log intensity, higher = more binding, comparable within an allelic series).

In the case of GCACGTGC, the binding signal [1] is reported as 9.35 upbm affinity estimate (log intensity, higher = more binding, comparable within an allelic series) and the binding signal [14] is reported as 9.36 upbm affinity estimate (log intensity, higher = more binding, comparable within an allelic series).

In the case of ATAGTATC, the binding signal [16] is reported as 11 upbm affinity estimate (log intensity, higher = more binding, comparable within an allelic series).

AACTACTT was tested, and the binding signal [1] was 9.54 upbm affinity estimate (log intensity, higher = more binding, comparable within an allelic series), the binding signal [18] was 11.2 upbm affinity estimate (log intensity, higher = more binding, comparable within an allelic series) and the binding signal [14] was 10.1 upbm affinity estimate (log intensity, higher = more binding, comparable within an allelic series).

CACCCGGG was tested, and the binding signal [1] was 9.01 upbm affinity estimate (log intensity, higher = more binding, comparable within an allelic series), the binding signal [19] was 7.01 upbm affinity estimate (log intensity, higher = more binding, comparable within an allelic series) and the binding signal [20] was 10.3 upbm affinity estimate (log intensity, higher = more binding, comparable within an allelic series). The binding signal [21] was 10.5 upbm affinity estimate (log intensity, higher = more binding, comparable within an allelic series), the binding signal [22] was 7.11 upbm affinity estimate (log intensity, higher = more binding, comparable within an allelic series) and the binding signal [14] was 8.87 upbm affinity estimate (log intensity, higher = more binding, comparable within an allelic series).

In the case of ATAGATAC, the binding signal [16] is reported as 10.9 upbm affinity estimate (log intensity, higher = more binding, comparable within an allelic series) and the binding signal [23] is reported as 11.1 upbm affinity estimate (log intensity, higher = more binding, comparable within an allelic series).

CGGATATC was tested, and the binding signal [16] was 10.9 upbm affinity estimate (log intensity, higher = more binding, comparable within an allelic series) and the binding signal [24] was 10.8 upbm affinity estimate (log intensity, higher = more binding, comparable within an allelic series).

CTCGTGCC was tested, and the binding signal [1] was 9.04 upbm affinity estimate (log intensity, higher = more binding, comparable within an allelic series), the binding signal [3] was 6.52 upbm affinity estimate (log intensity, higher = more binding, comparable within an allelic series) and the binding signal [5] was 6.32 upbm affinity estimate (log intensity, higher = more binding, comparable within an allelic series). The binding signal [12] was 6.36 upbm affinity estimate (log intensity, higher = more binding, comparable within an allelic series) and the binding signal [14] was 8.84 upbm affinity estimate (log intensity, higher = more binding, comparable within an allelic series).

With AGGGGTCA the binding signal [25] was 11.2 upbm affinity estimate (log intensity, higher = more binding, comparable within an allelic series).

With AGTGCAGA the binding signal [25] was 11.4 upbm affinity estimate (log intensity, higher = more binding, comparable within an allelic series) and the binding signal [26] was 11.7 upbm affinity estimate (log intensity, higher = more binding, comparable within an allelic series).

CAGCAGGG was tested, and the binding signal [1] was 9.1 upbm affinity estimate (log intensity, higher = more binding, comparable within an allelic series), the binding signal [19] was 7.49 upbm affinity estimate (log intensity, higher = more binding, comparable within an allelic series) and the binding signal [20] was 10.3 upbm affinity estimate (log intensity, higher = more binding, comparable within an allelic series). The binding signal [21] was 10.3 upbm affinity estimate (log intensity, higher = more binding, comparable within an allelic series), the binding signal [22] was 7.08 upbm affinity estimate (log intensity, higher = more binding, comparable within an allelic series) and the binding signal [14] was 9.13 upbm affinity estimate (log intensity, higher = more binding, comparable within an allelic series).

For AATTTAAT, the binding signal [1] was 9.98 upbm affinity estimate (log intensity, higher = more binding, comparable within an allelic series), the binding signal [27] was 10.4 upbm affinity estimate (log intensity, higher = more binding, comparable within an allelic series) and the binding signal [28] was 11.5 upbm affinity estimate (log intensity, higher = more binding, comparable within an allelic series). The binding signal [29] was 10.9 upbm affinity estimate (log intensity, higher = more binding, comparable within an allelic series), the binding signal [30] was 11.2 upbm affinity estimate (log intensity, higher = more binding, comparable within an allelic series) and the binding signal [31] was 10.7 upbm affinity estimate (log intensity, higher = more binding, comparable within an allelic series). The binding signal [32] was 11.3 upbm affinity estimate (log intensity, higher = more binding, comparable within an allelic series), the binding signal [33] was 11.1 upbm affinity estimate (log intensity, higher = more binding, comparable within an allelic series) and the binding signal [34] was 7.76 upbm affinity estimate (log intensity, higher = more binding, comparable within an allelic series).

For GACCGAGC, the binding signal [1] was 8.96 upbm affinity estimate (log intensity, higher = more binding, comparable within an allelic series), the binding signal [3] was 6.39 upbm affinity estimate (log intensity, higher = more binding, comparable within an allelic series) and the binding signal [5] was 6.24 upbm affinity estimate (log intensity, higher = more binding, comparable within an allelic series). The binding signal [12] was 6.33 upbm affinity estimate (log intensity, higher = more binding, comparable within an allelic series) and the binding signal [14] was 8.92 upbm affinity estimate (log intensity, higher = more binding, comparable within an allelic series).

In the case of AGTCCCCC, the binding signal [1] is reported as 8.9 upbm affinity estimate (log intensity, higher = more binding, comparable within an allelic series), the binding signal [3] is reported as 6.53 upbm affinity estimate (log intensity, higher = more binding, comparable within an allelic series) and the binding signal [5] is reported as 6.37 upbm affinity estimate (log intensity, higher = more binding, comparable within an allelic series). The binding signal [12] was 6.41 upbm affinity estimate (log intensity, higher = more binding, comparable within an allelic series) and the binding signal [14] was 8.97 upbm affinity estimate (log intensity, higher = more binding, comparable within an allelic series).

ACTACTAG was tested, and the binding signal [25] was 11.1 upbm affinity estimate (log intensity, higher = more binding, comparable within an allelic series).

AATAAATA was tested, and the binding signal [33] was 11 upbm affinity estimate (log intensity, higher = more binding, comparable within an allelic series).

In the case of AATAAAAG, the binding signal [33] is reported as 11 upbm affinity estimate (log intensity, higher = more binding, comparable within an allelic series).

In the case of AAGTAGAG, the binding signal [35] is reported as 7.4 upbm affinity estimate (log intensity, higher = more binding, comparable within an allelic series).

In the case of ATTACACC, the binding signal [36] is reported as 10.7 upbm affinity estimate (log intensity, higher = more binding, comparable within an allelic series), the binding signal [37] is reported as 10.7 upbm affinity estimate (log intensity, higher = more binding, comparable within an allelic series) and the binding signal [38] is reported as 9.68 upbm affinity estimate (log intensity, higher = more binding, comparable within an allelic series).

CATGACAC was tested, and the binding signal [36] was 10.7 upbm affinity estimate (log intensity, higher = more binding, comparable within an allelic series).

For CCGCCGCA, the binding signal [19] was 7.15 upbm affinity estimate (log intensity, higher = more binding, comparable within an allelic series), the binding signal [2] was 9.56 upbm affinity estimate (log intensity, higher = more binding, comparable within an allelic series) and the binding signal [20] was 10.1 upbm affinity estimate (log intensity, higher = more binding, comparable within an allelic series). For the same sequence, the binding signal [6] was 9.59 upbm affinity estimate (log intensity, higher = more binding, comparable within an allelic series), the binding signal [10] was 9.59 upbm affinity estimate (log intensity, higher = more binding, comparable within an allelic series) and the binding signal [21] was 10.4 upbm affinity estimate (log intensity, higher = more binding, comparable within an allelic series). The binding signal [22] was 7.05 upbm affinity estimate (log intensity, higher = more binding, comparable within an allelic series).

For ACGATCAA, the binding signal [35] was 7.32 upbm affinity estimate (log intensity, higher = more binding, comparable within an allelic series).

With GGTGATTA the binding signal [19] was 12.6 upbm affinity estimate (log intensity, higher = more binding, comparable within an allelic series) and the binding signal [20] was 13.1 upbm affinity estimate (log intensity, higher = more binding, comparable within an allelic series).
